Source: PubChem BioAssay
Artemis endo inh: blocks endonuclease activity of human Artemis | AID 686954 | recombinant Artemis, quenched FAM hairpin cleavage fluorescence | 30,000 tested, 0.78% active | inhibition, % at 10 µM;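 active = at 10 µM dose, at least 30% inhibition, measured as corrected fluorescence normalized to stimulator and neutral control wells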
Large screens that a line does not name were inactive. Shown is part of a subset that was picked to be rich in hits.

O=C(c1ccc(O)cc1)c1ccc(Cl)cc1	none
O=c1cc(Cl)[nH]c(=O)n1CCNc1ncc(C(F)(F)F)cc1Cl	none
COc1cccc(C(C(=O)NC2CCCC2)N(Cc2ccc(C)cc2)C(=O)c2ccco2)c1OC (centres undefined)	none
Cc1ccc(C(=O)NCc2ccc3c(c2)OCO3)cc1S(=O)(=O)N1CCCCC1	none
COc1cccc(/C=N\n2c(C)nnc2C)c1OC	none
CC(C(=O)NCc1cccs1)N1C(=O)c2ccccc2C1=O (centres undefined)	none
COc1ccc(Br)cc1-c1noc(-c2ccccc2F)n1	none
COc1ccc(OC)c(S(=O)(=O)NCC2CCCO2)c1 (centres undefined)	Artemis endo inh 45
CC1(C)CC(=O)C(C=NC2CCCCC2)=C(O)C1	none
COc1cccc(/C=N/Nc2nn3cnnc3c3ccccc23)c1O	Artemis endo inh 35
CSc1cc(-c2ccc(Cl)cc2)c(C(=O)NC(C)C)s1	none
Cc1noc(C)c1CSc1nc2ccccc2nc1NS(=O)(=O)c1ccc(Cl)cc1	Artemis endo inh 33
CCOC(=O)CSc1nnnn1-c1cc(OC)c(Cl)cc1OC	none
COc1ccc(NC(=O)CSc2nc(C)cc(C)n2)cc1	none
COc1ccc2c3c(cccc13)N(C)N=C2C	Artemis endo inh 58
Cc1ccc(C)c(NC(=S)N2CCCCCC2)c1	none
CC(=O)c1c(C)[nH]c(C(=O)OCn2nnc3ccccc3c2=O)c1C	none
CC1CC(C)CN(Cc2nc(N)nc(Nc3ccc4ccccc4c3)n2)C1 (centres undefined)	none
Cc1cc(C)n(Cc2ccc(C(=O)O)o2)n1	none
COc1ccc(C(=O)c2ccc(Cl)cc2)cc1	none
CCOC(=O)c1cnc2cc(C)nn2c1C	none
CCOC(=O)Cc1cc(=O)n2[nH]c(C)c(-c3ccc(OC)cc3)c2n1	none
CC(=O)c1sc2nc(-c3cccs3)cc(C(F)(F)F)c2c1N	none
CCc1nc(C)c(C#N)c2cc(OC)c(OC)cc12	none
Nc1[nH]n2c(=O)cc(-c3ccccc3)nc2c1N=Nc1ccccc1	Artemis endo inh 47
O=C(O)c1cccc(-n2cnnn2)c1	none
COc1cccc(-c2cc(C(F)(F)F)n3nc(N)nc3n2)c1	none
CCCCCCCCC/C(=N\O)c1ccccn1	Artemis endo inh 35
Oc1ccc2ccccc2c1/C=N/c1nc2c(s1)CCCC2	Artemis endo inh 63
O=C(Nc1ccc2oc(-c3cccc4ccccc34)nc2c1)c1ncn[nH]1	Artemis endo inh 32
CC(=O)NC(c1ccco1)c1ccc2cccnc2c1O (centres undefined)	none
COc1ccc(OC)c(NC(=O)C2COc3ccccc3O2)c1 (centres undefined)	none
CN(C)S(=O)(=O)c1ccc(C(=O)NCCSc2ccccc2)cc1	none
CC(CCc1ccccc1)NC(=O)/C=C/c1ccccc1 (centres undefined)	none
O=C(COc1ccccc1Cl)NNC(=O)C1CCCO1 (centres undefined)	none
O=c1cc(-c2ccccc2)nc2nc(COc3ccccc3)[nH]n12	none
CCNC(=O)CN1c2cccc3cccc(c23)S1(=O)=O	none
CCCn1c(=N)n(CC(=O)C(C)(C)C)c2ccccc21	none
CCOC(=O)N1CCN(S(=O)(=O)c2ccc(OCC)c3ccccc23)CC1	none
O=C1NC(=O)/C(=C\c2ccccc2Oc2ccc(F)c(F)c2)S1	Artemis endo inh 34
CC(C(=O)NCc1ccccc1)N1C(=O)C2CC=C(Cl)CC2C1=O (centres undefined)	none
O=S(=O)(Cc1cnc(Cl)s1)c1ccccc1	none
CCOC(=O)CN(C(=O)CN1CCC(n2nnc3cc(C)ccc32)CC1)c1ccccc1	none
COc1ccc(OC)c(NC(=O)CSC2=NCCS2)c1	none
O=C(O)CC(C(=O)O)N1C(=O)/C(=C/c2ccc(-c3nc4ccccc4s3)o2)SC1=S (centres undefined)	Artemis endo inh 64
O=C(Nc1nc2n(n1)C(c1ccccc1)CC(c1ccc(Cl)cc1)N2)c1ccco1 (centres undefined)	Artemis endo inh 31
CCOC(=O)C1CCN(c2c(NCc3ccc(C(=O)NC(C)CC)cc3)c(=O)c2=O)CC1 (centres undefined)	none
CCCOc1ccc(-c2nnc(N)s2)cc1	none
O=C(Nc1nc(-c2ccccn2)cs1)c1ncc(Cl)c(Cl)c1Cl	none
C1CCC(Nc2nnnn2C2CCCCC2)CC1	none
C=CCn1c(SCC(=O)c2cc(C)n(CCOC)c2C)nc2sc(C)c(C)c2c1=O	none
CCOc1ccc(S(=O)(=O)Nc2nc3ccccc3nc2N2CCN(C)CC2)cc1	none
COc1cc(CNC(=O)OCC(C)C)cc(OC)c1OC	none
O=c1oc2ccccc2n1CSc1nc2ccccc2s1	none
CC(C)NC(=O)CC(=O)N/N=C/c1ccccc1F	none
O=C(NCc1ccccc1)c1ccc2c(c1)C(=O)N(Cc1ccncc1)C2=O	none
COc1ccc(C(=O)NNC(=S)NC(=O)c2cc(-c3ccccc3)nc3ccccc23)cc1	none
